# High-throughput results from PubChem BioAssay.
# An excerpt weighted towards active compounds, which were near 3.9% of everything screened.
# Anthrax LF inh2 – blocks Bacillus anthracis lethal factor protease; P15917; multiplex microsphere protease cleavage assay, LF; inhibition, % at 10 µM; 360,000 compounds, 0.12% hits; AID 588501; in the data active means inhibition above about 30%; inconclusive means no clear call, values can overlap the other calls; further: plate controls were buffer without enzyme for full effect and enzyme alone for no effect
# Target sequence (P15917 whole entry, looked up): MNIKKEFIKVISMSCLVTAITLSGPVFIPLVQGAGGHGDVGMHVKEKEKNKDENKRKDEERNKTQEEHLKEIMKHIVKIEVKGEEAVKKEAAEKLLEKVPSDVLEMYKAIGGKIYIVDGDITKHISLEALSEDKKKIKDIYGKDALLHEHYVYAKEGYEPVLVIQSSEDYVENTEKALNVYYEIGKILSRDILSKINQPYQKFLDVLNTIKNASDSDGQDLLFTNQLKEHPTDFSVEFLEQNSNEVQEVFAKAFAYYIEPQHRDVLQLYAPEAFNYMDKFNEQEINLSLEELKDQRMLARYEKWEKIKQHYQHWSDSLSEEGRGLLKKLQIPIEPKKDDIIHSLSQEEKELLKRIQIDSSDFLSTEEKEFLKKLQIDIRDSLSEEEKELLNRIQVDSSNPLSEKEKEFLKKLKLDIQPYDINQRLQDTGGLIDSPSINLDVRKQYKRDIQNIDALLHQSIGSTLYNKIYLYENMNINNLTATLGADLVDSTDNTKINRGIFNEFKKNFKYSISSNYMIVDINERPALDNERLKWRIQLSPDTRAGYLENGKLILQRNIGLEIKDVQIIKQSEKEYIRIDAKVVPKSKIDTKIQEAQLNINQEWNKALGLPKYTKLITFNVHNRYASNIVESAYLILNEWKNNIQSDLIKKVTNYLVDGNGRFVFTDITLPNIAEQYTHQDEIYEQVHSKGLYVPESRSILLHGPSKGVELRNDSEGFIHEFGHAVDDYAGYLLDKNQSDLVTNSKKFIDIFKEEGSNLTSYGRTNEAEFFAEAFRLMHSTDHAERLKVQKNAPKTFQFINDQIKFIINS
# BoNT A protease – blocks Botulinum neurotoxin A light chain protease; multiplex microsphere protease substrate cleavage, flow cytometry; inhibition, % at 10 µM; 360,000 compounds, 0.17% hits; in the data active means inhibition above about 30%; inconclusive means no clear call, values can overlap the other calls; further: plate controls were buffer without enzyme for full effect and enzyme alone for no effect
# Autofluor counter – counter-screen for toxin protease inhibitors: compound fluorescence | compound autofluorescence counterscreen, microsphere flow cytometry; hits give high values | fluorescence intensity (no concentration beside the values) | 360,000 compounds, 3.1% hits | AID 624483; in the data active means fluorescence intensity above about 16000; inconclusive means no clear call, values can overlap the other calls
# CCHFV vOTU inh – blocks the CCHF virus ovarian tumor domain protease; 370,000 compounds, 0.55% hits; inhibition, % at 11.5 µM; CCHFV vOTU protease, Pep-AMC fluorescence; in the data active means inhibition above about 30%; further: 0% = vehicle wells with enzyme and 100% = no enzyme wells
# BoNT F protease – BoNT F light chain protease inhibition | AID 588497 | inhibition, % at 10 µM | Multiplex microsphere protease cleavage assay, flow cytometry | 360,000 compounds, 0.22% hits; in the data active means inhibition above about 35%, passing the limit was not always enough; inconclusive means no clear call, values can overlap the other calls; further: plate controls were buffer without enzyme for full effect and enzyme alone for no effect
# SARS 3CLpro inh – SARS-CoV 3CLpro protease inhibition | P0C6X7 | recombinant SARS-CoV 3CLpro, quenched FRET peptide cleavage | inhibition, % at 6 µM | 290,000 compounds, 0.14% hits | AID 1706; in the data active means inhibition above about 12%
# BoNTA LC inh 1 – BoNT/A light chain protease inhibition; multiplex microsphere protease assay, flow cytometry; shares compounds with BoNT F protease; inhibition, % at 10 µM; 720 compounds, 3% hits; in the data active means inhibition above about 32%
# BoNTF LC inh 1 – BoNT/F light chain protease inhibition; shares compounds with BoNT F protease; multiplex microsphere protease cleavage assay, flow cytometry; inhibition, % at 10 µM; 720 tested, under 10 active; AID 602140
# Anthrax LF CP1 – inhibitors of Bacillus anthracis lethal factor protease; shares compounds with BoNT F protease; multiplex microsphere protease cleavage assay, LF; inhibition, % at 10 µM; 720 tested, under 10 active
# * = called active by the depositor; u = inconclusive; x = no result shown. Unless noted, how the calls were made is not given here.
SMILES,Anthrax LF inh2,BoNT A protease,Autofluor counter,CCHFV vOTU inh,BoNT F protease,SARS 3CLpro inh,BoNTA LC inh 1,BoNTF LC inh 1,Anthrax LF CP1
COC(=O)c1c(NC(=O)c2ccccc2[N+](=O)[O-])sc2c1CC(C)(C)NC2(C)C,33.6*,8.3,6297,-10.4,70.3*,0.3,-0.1,-2.0,4.9
O=C(NCCc1c[nH]c2ccccc12)c1ccc2c(c1)ncn2C1CCCCC1,x,x,x,0.1,x,x,x,x,x
CCN(CC)C(=O)c1ccc(NC(=O)c2cccc(S(=O)(=O)N3CCN(Cc4ccccc4)CC3)c2)cc1,-3.5,57.4*,u,1.4,-3.4,x,-2.6,-3.2,-1.3
NS(=O)(=O)c1ccc(CCNC2CC(=O)N(CCc3ccccc3)C2=O)cc1 (centres undefined),52.0*,5.7,7354,10.2,157.6*,-5.0,1.2,1.4,3.5
N=c1n(CCO)c2ccccc2n1Cc1ccccc1Cl,-2.2,1.4,3346,1.5,33.1,1.0,-2.5,-0.3,-1.4
Cc1ccc(C(CC(=O)N2CCCCC2)c2ccccc2)c(O)c1C (centres undefined),69.1*,9.8,6356,-7.6,128.1*,-2.7,-0.8,-6.4,-0.3
O=C(CSc1nnc(-c2cccnc2)n1-c1ccccc1)Nc1cccc2ccccc12,x,x,x,-8.1,x,x,x,x,x
COc1cccc(C2CC(c3ccccc3)=NN2S(=O)(=O)c2ccc(C)cc2)c1OC (centres undefined),31.9*,39.4*,32220*,-6.6,55.3*,6.8,13.5,-3.8,-8.1
Cc1[nH]c2ccccc2c1CC(=O)Nc1ccc(Nc2cccnc2)c(Br)c1,x,x,x,-2.6,x,x,x,x,x
COCc1cc(C)nc(Nc2ccccc2OC)c1C#N,31.6*,-2.5,4062,16.7,-18.0,1.7,0.5,0.9,-6.1
CC(=O)Nc1ccc(S(=O)(=O)N2CCN(S(=O)(=O)c3ccc(NC(C)=O)cc3)CC2)cc1,6.8,-0.4,3611,-8.3,-0.3,-3.9,x,x,x
Cc1ccc(C)c2nc3sc(C(=O)N4CCOCC4)c(N)c3cc12,-0.9,5.2,2399,4.5,0.8,1.8,1.6,-1.8,-0.4
Cn1cc([N+](=O)[O-])c(C(=O)N2CCCCCC2)n1,2.4,0.3,5354,-3.6,0.8,-0.6,x,x,x
COC(=O)c1sccc1NC(=O)c1ccco1,-3.2,0.3,4135,-23.6,36.5*,-6.1,-1.8,-2.9,-2.7
CCN1CCN(C(=S)c2ccc(OCC(=O)NCc3ccccc3)cc2)CC1,-4.1,-0.4,4657,7.2,-4.7,4.6,x,x,x
COc1cc(C(=O)OCC(=O)c2c[nH]c3ccccc23)ccc1OCC(=O)N1CCOCC1,-4.2,0.9,6676,6.4,-6.9,4.0,x,x,x
O=C(NCc1cccc(F)c1)c1cccc2c1C(=O)c1ccc(N3CCCC3)cc1S2(=O)=O,11.5,10.2,4444,x,17.1,x,x,x,x
CCOC(=O)[C@@]12CCCC3=C1N(CCC3)C(=O)[C@H]2CC(=O)N1CCOCC1,x,x,x,-1.4,x,x,x,x,x
COc1ccccc1OCCNC(=O)Nc1cc(F)c(F)cc1Cl,31.0*,-1.9,3656,3.2,u,4.0,0.9,1.8,1.5
COc1ccc(-c2nc(-n3c(C)c(C(C)=O)c(C(C)=O)c3C)sc2C)cc1OC,-2.1,-0.6,5892,9.1,-4.4,1.6,x,x,x
COc1ccc(CCNC(=O)c2ccc3c(c2)OCO3)cc1,2.8,63.6*,5785,5.5,1.9,2.2,1.3,-1.5,1.6
Cc1cc(Nc2cccc(F)c2)nc(N2CCOCC2)n1,-2.3,-3.1,3819,-0.9,42.1*,3.9,-0.4,-1.1,-3.5
O=C(NCc1ccco1)c1ccc(S(=O)(=O)c2cccc(S(=O)(=O)N3CCOCC3)c2)cc1,6.4,22.8,7881,-3.2,38.2*,2.9,0.8,-1.9,-2.1
CCC(=O)N1CCc2cc(-c3csc(NC(=O)c4ccco4)n3)ccc21,-9.5,-1.8,3917,-33.7,34.7*,-7.5,2.1,4.9,-0.9
CN1OC[C@@H]2CN(C(=S)NCCc3ccccc3)[C@H](c3ccccc3Br)C[C@@H]21,-6.1,0.4,5888,-0.7,-7.7,x,x,x,x
SMILES,Anthrax LF inh2,BoNT A protease,Autofluor counter,CCHFV vOTU inh,BoNT F protease,SARS 3CLpro inh,BoNTA LC inh 1,BoNTF LC inh 1,Anthrax LF CP1
CCOc1ccc(NC(=O)Nc2ccc(Br)cn2)cc1,1.1,3.8,2591,5.5,48.1*,1.4,0.6,-4.6,-1.7
Cn1c(=O)c2[nH]c(CCC3CCCC3)nc2n(C)c1=O,1.8,0.1,3127,-8.3,3.7,x,x,x,x
O=C(CSc1nnc(-c2cnccn2)n1-c1ccccc1)c1ccccc1Br,x,x,x,-4.9,x,x,x,x,x
COc1ccc(S(=O)(=O)N2CCCCCC2)cc1N(C)S(=O)(=O)c1ccc(Cl)cc1,1.7,2.4,5279,-4.7,36.9*,0.2,0.4,-4.7,-4.1
O=C(COC(=O)c1cnccn1)c1ccc(Br)cc1,-1.6,1.1,3712,1.4,-10.4,-2.0,x,x,x
CN(C)c1nc(Nc2ccc(F)cc2)nc(Oc2ccc(F)cc2)n1,-89.7,57.2*,1636,-0.2,-253.7,5.4,-0.6,-4.4,-0.8
C=CCn1c(C(CC)CC)nc2ccccc21,-16.0,-2.3,4311,-3.2,35.8*,1.1,-0.2,-1.5,2.8
COc1ccc(O)c(/C=C2/SC(=S)N(Cc3ccccc3)C2=O)c1,-6.3,-1.4,5051,-2.6,u,-5.1,x,x,x
O=c1c2cc3cccnc3nc2ncn1CCc1c[nH]c2ccccc12,x,x,x,-1.2,x,x,x,x,x
O=C(Nc1ccc(Cl)cc1)Nc1ccc(Br)cn1,3.1,-1.2,4051,-0.9,10.4,-1.7,x,x,x
Cc1ccc(-n2c(SCC(=O)Nc3ccc(Oc4ccccc4)cc3)nnc2-c2ccco2)cc1,x,x,x,10.6,x,x,x,x,x
Nn1c(SCC(=O)Nc2ccccc2-c2ccccc2)nnc1-c1n[nH]c2c1CCC2,x,x,x,-6.2,x,x,x,x,x
COc1cc2c(cc1OC)C(C)N(S(=O)(=O)c1cccs1)CC2 (centres undefined),32.5*,5.7,3519,-3.6,-6.7,-1.2,1.2,-1.9,-1.0
Cc1ccc(-c2nnc(SCC(=O)Nc3ccc(Oc4ccccc4)cc3)n2-c2ccc(Cl)cc2)cc1,x,x,x,2.4,x,x,x,x,x
CN1CCN(c2ccc(NC(=O)COc3ccccc3)cc2Cl)CC1,-0.2,2.6,5927,7.0,-3.5,4.4,x,x,x
O=C(OCc1cn(Cc2ccc(C(F)(F)F)cc2)nn1)N1CCOCC1,x,x,x,2.4,x,x,x,x,x
CCOC(=O)N1CCN(S(=O)(=O)c2cc([N+](=O)[O-])ccc2C)CC1,-1.7,-0.6,4535,-3.2,-7.5,1.2,x,x,x
CCOC(=O)C1CCN(CCC(=O)Nc2cc(C)ccc2C)CC1,41.5*,1.0,3509,-6.9,u,-0.8,-0.4,-0.6,-5.3
CCN(CC)c1nc2cc(OC)ccc2cc1C#N,19.1,30.8*,5562,-8.3,23.1,0.7,3.3,1.9,-1.7
CC1(C)CC(=O)C2=C(C1)NC(Nc1nc3ccccc3o1)=NC2c1ccccn1 (centres undefined),-1.7,-0.4,3247,20.3,-3.6,-1.0,x,x,x
Cc1ccc(S(=O)(=O)c2c(N)n(/N=C/c3ccco3)c3nc4ccccc4nc23)cc1C,-5.0,0.7,2315,-8.2,0.2,-5.0,x,x,x
